Experimental findings from PubChem BioAssay (NCI) are described below.

Test systems include SK-MEL-2 melanoma; EKVX NSCLC; SN12C renal; UO-31 renal; TK-10 renal; ACHN renal; CAKI-1 renal; A498 renal; CCRF-CEM leukemia; MOLT-4 leukemia.
Common to all, as to assay: NCI-60 one-dose screen, 48 h (100 = growth as untreated, 0 = no growth, -100 = all killed)
What all share (conditions): 10 µM unless noted

This is part of a sample that, as a whole, favours compounds with a hit. Of some 83,000 tested, about 20% had one in any assay.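 Growth was measured after 48 h exposure to one concentration of compound in 96-well plates. Values under 10 count as active.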 Values without a mark were called inactive. The source made the active and inactive calls.

On to `CCOC(=O)C/C(=C\c1ccccc1)C(C)=O`, for which the growth was 89.3% in the assay on SK-MEL-2 melanoma; 102% with EKVX NSCLC; 105% in the assay with SN12C renal; 99.3% in the assay with UO-31 renal; 96.3% with TK-10 renal; 107% with ACHN renal. For the same compound, the growth with CAKI-1 renal was 94.5%; in the assay on A498 renal it was 114%; with CCRF-CEM leukemia, 90.3%; in the assay with MOLT-4 leukemia it was 93.8%.

As for `CC(Cc1ccco1)C(=O)NC(N)=O` (stereo not given), the growth was 106% in the assay on SK-MEL-2 melanoma; 98% with EKVX NSCLC; 103% in the assay on SN12C renal; 91.6% in the assay on UO-31 renal; 98.7% in the assay with TK-10 renal; 108% in the assay on ACHN renal. Besides, the growth with CAKI-1 renal is 92.1%; in the assay with A498 renal, 102%; in the assay with CCRF-CEM leukemia, 98.9%; with MOLT-4 leukemia it was 98.8%.

Take `CN1CCN(CC#CCn2c3c(c4ccccc42)C[C@]2(C)[C@H]4CC[C@@H]5[C@H]6[C@H]7OC(=O)[C@@]6(CCC7(C)C)CC[C@@]5(C)[C@]4(C)CC[C@H]2C3(C)C)CC1`: the growth in the assay on SK-MEL-2 melanoma was 118%; in the assay with EKVX NSCLC, 99.2%; with SN12C renal, 52.8%; in the assay with UO-31 renal, 67.2%; in the assay on TK-10 renal, 161%; with ACHN renal, 91.3%. Also, the growth in the assay on CAKI-1 renal was 52.4%; in the assay on A498 renal, 71.6%; in the assay with CCRF-CEM leukemia it was -0.753% (active); with MOLT-4 leukemia it was 41.6%.

On to `Fc1ccc2[nH]cc(-c3nc(-c4c[nH]c5ncccc45)cs3)c2c1`, for which the growth in the assay with SK-MEL-2 melanoma is 52.9%; with EKVX NSCLC it was 37.2%; in the assay on SN12C renal, 49.3%; with UO-31 renal it was 41.8%; in the assay with TK-10 renal, 52.2%; with ACHN renal it was 11.3%. Further, the growth in the assay on CAKI-1 renal is 18.6%; in the assay on A498 renal, 33.5%; in the assay with CCRF-CEM leukemia, 18.7%; with MOLT-4 leukemia, 2.93% (active).

With `C=C(C)[C@@H]1CC[C@]2(C(=O)N3CCCNCC3)CC[C@]3(C)[C@H](CC[C@@H]4[C@@]5(C)CCC(=O)C(C)(C)[C@@H]5CC[C@]43C)[C@@H]12`, the growth in the assay on SK-MEL-2 melanoma was 118%; with EKVX NSCLC it was 98.3%; in the assay on SN12C renal, 84%; in the assay on UO-31 renal it was 85.5%; with TK-10 renal it was 127%; with ACHN renal, 105%. The growth in the assay on CAKI-1 renal was 67.8%; in the assay with A498 renal, 89.5%; with CCRF-CEM leukemia, 84.2%; in the assay on MOLT-4 leukemia it was 63.3%.

Consider `COc1ccc(-c2nc(SCC(=O)Nc3ccc(C(C)=O)cc3)[nH]c(=O)c2C#N)cc1`, for which the growth with SK-MEL-2 melanoma is 104%; in the assay with EKVX NSCLC, 102%; in the assay with SN12C renal it was 94.5%; in the assay on UO-31 renal it was 105%; in the assay with TK-10 renal, 98.4%; in the assay with ACHN renal it was 101%. Further, the growth in the assay with CAKI-1 renal is 96.2%; with A498 renal it was 98.1%; with CCRF-CEM leukemia, 109%; in the assay on MOLT-4 leukemia, 103%.

Consider `CN(C)c1ccc(N)c2ccccc12`, for which the growth was 89.6% in the assay on SK-MEL-2 melanoma; 49.2% in the assay with EKVX NSCLC; -62.2% (active) with SN12C renal; 52.7% with UO-31 renal; 128% in the assay on TK-10 renal; 67.2% with ACHN renal. Further, the growth is 69.4% with CAKI-1 renal, 183% in the assay with A498 renal, 41.8% in the assay on CCRF-CEM leukemia and 40.7% in the assay on MOLT-4 leukemia.

In the case of `COc1ccccc1CNc1nc(N)nc2[nH]c3ccc(O)cc3c12`, the growth with SK-MEL-2 melanoma is 15.8%; with EKVX NSCLC it was 90.4%; in the assay on SN12C renal, 55.3%; in the assay with UO-31 renal, 59.6%; with TK-10 renal, 68.6%; with ACHN renal it was 68.5%. Besides, the growth is 80.5% in the assay on CAKI-1 renal, 28% in the assay on A498 renal, 44% in the assay with CCRF-CEM leukemia and 22.4% in the assay on MOLT-4 leukemia.

`Nc1c2c(nc3ccc(Br)cc13)CC(c1ccccc1)CC2=O` (stereo not given): the growth is 59.2% in the assay on SK-MEL-2 melanoma; 27.2% in the assay on EKVX NSCLC; 51.3% in the assay on SN12C renal; 53.1% in the assay on UO-31 renal; 85.7% in the assay on TK-10 renal; 57.7% with ACHN renal. In addition, the growth was 47.2% in the assay on CAKI-1 renal, 1.16% (active) in the assay with A498 renal, 19.7% in the assay with CCRF-CEM leukemia and 29.3% with MOLT-4 leukemia.

On to `CC(=O)c1c(C)[nH]c(-c2nc3ccc(N4CCN(C)CC4)cc3[nH]2)c1-c1ccc2c(c1)OCCO2`, for which the growth in the assay on SK-MEL-2 melanoma was 76.4%; with EKVX NSCLC, 45.2%; in the assay with SN12C renal it was 58.5%; with UO-31 renal it was 9.19% (active); in the assay on TK-10 renal, 1.44% (active); in the assay with ACHN renal, 29.3%. The growth with CAKI-1 renal is 13.3%; with A498 renal it was 45.5%; in the assay with CCRF-CEM leukemia, 50.3%; in the assay on MOLT-4 leukemia, 58.3%.

Take `COc1cnc2c(c1)C(=O)c1c-2n(CCCNC(C)C)c(=O)c2cc([N+](=O)[O-])ccc12`: the growth is -58.6% (active) in the assay with SK-MEL-2 melanoma; -50% (active) with EKVX NSCLC; -54.6% (active) in the assay with SN12C renal; -75.6% (active) with UO-31 renal; -63.6% (active) in the assay on TK-10 renal; -84.5% (active) in the assay with ACHN renal. The growth with CAKI-1 renal was -71.8% (active); in the assay on A498 renal, -84.7% (active); with CCRF-CEM leukemia, 2.43% (active); in the assay with MOLT-4 leukemia, -15.6% (active).

On to `Nc1nc(Br)nc2c1ncn2C1CC(O)C(CO)O1` (stereo not given), for which the growth was 102% in the assay on SK-MEL-2 melanoma; 71% with EKVX NSCLC; 52.1% in the assay with SN12C renal; 34.1% in the assay on UO-31 renal; 71.2% in the assay with TK-10 renal; 29.8% in the assay with ACHN renal. For the same compound, the growth was 50.9% in the assay on CAKI-1 renal, 89.4% in the assay on A498 renal, 27.4% in the assay on CCRF-CEM leukemia and 27.7% with MOLT-4 leukemia.

Turning to `COC(=O)[C@]12CC[C@@H](C)[C@H](C)[C@@H]1C1=CC(=O)[C@@H]3[C@@]4(C)C[C@@H](O)[C@H](O)[C@@]5(C)COC(=C45)C[C@@]3(C)[C@]1(C)CC2`, the growth was 33.6% with SK-MEL-2 melanoma; 75.8% in the assay on EKVX NSCLC; 55% with SN12C renal; 65.8% in the assay on UO-31 renal; 83.3% in the assay on TK-10 renal; 69.5% with ACHN renal. For the same compound, the growth is 71.1% with CAKI-1 renal, 37.5% in the assay with A498 renal, 59.7% in the assay on CCRF-CEM leukemia and 24.6% in the assay on MOLT-4 leukemia.
